{"source": "PubChem BioAssay (NCATS)", "note": "Inconclusive results are not listed. Activity calls are given as the source filed them. The call rests on the fitted dose curve; in most records, active means well fitted curve in the direction sought with a large enough effect; inconclusive means small, poorly fitted or top-dose-only effect, or another doubt; inactive means no such curve, though single readings can be large; an effect the other way counts as inactive or inconclusive."}
{"target": "Rap guanine nucleotide exchange factor 3 (Homo sapiens) (UniProt O95398)", "sequence (O95398 whole entry, looked up)": "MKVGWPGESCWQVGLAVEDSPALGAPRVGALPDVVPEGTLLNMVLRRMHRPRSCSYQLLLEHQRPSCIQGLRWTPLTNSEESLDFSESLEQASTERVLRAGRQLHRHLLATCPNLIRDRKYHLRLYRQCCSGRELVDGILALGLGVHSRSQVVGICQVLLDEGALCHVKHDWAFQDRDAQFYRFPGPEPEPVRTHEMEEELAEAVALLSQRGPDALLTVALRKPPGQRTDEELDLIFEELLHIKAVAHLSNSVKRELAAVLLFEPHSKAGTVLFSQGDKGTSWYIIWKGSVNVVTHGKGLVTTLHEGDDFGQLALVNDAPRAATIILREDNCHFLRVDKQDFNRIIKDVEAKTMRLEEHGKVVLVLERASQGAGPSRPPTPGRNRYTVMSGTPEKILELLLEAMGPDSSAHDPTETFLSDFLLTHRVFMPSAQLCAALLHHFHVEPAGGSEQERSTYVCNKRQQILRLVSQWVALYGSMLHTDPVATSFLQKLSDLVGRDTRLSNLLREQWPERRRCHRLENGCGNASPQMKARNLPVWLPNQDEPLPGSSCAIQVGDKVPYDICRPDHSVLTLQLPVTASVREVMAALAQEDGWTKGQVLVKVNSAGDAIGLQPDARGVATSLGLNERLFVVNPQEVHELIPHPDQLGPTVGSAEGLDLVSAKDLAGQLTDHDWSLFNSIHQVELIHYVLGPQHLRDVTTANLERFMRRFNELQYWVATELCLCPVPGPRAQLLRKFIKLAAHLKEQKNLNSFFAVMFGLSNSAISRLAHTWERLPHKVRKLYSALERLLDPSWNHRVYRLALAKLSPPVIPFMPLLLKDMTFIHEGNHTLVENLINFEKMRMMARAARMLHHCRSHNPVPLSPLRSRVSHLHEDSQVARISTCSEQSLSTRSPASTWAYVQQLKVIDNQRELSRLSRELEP", "experiment": "Confirmatory qHTS for antagonist of cAMP-regulated guanine nucleotide exchange factor 3 (EPAC1) (AID 1645880); further: nearly all actives have a fitted effect of over 55% in size; further: potency means the concentration at half of the fitted maximal effect;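 on activity, negative = inhibition: plate controls were DMSO only for no effect and full effect of the ATA control for full effect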", "conditions": "EPAC1 Rap1B-BODIPY-GDP exchange, fluorescence; series mostly up to 115 µM; activity, negative = inhibition: at the top concentration", "method_in_brief": "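Nucleotide exchange uses 100 nM EPAC1, 250 nM RAP1B-BODIPY-GDP and 50 uM GDP, with compounds in a concentration-titration series. After 5 min at room temperature, fluorescence (480 nm ex/540 nm em) is read every 5 min for 30 min. Data are normalized to control ATA and DMSO.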"}
{"smiles": "CC(=O)S[C@@H]1CC2=CC(=O)CC[C@]2(C)[C@H]2CC[C@@]3(C)[C@@H](CC[C@@]34CCC(=O)O4)[C@H]12", "activity, negative = inhibition": "-16.1% (inactive)"}
{"smiles": "O=C(O)c1cc2ccccc2c(Cc2c(O)c(C(=O)O)cc3ccccc23)c1O", "Potency": "4.44 µM (active)"}
{"smiles": "C[C@]12CC[C@@H]3c4ccc(OS(=O)(=O)O)cc4CC[C@H]3[C@@H]1CCC2=O", "Potency": "8.49 µM (active)"}
{"target": "Rap guanine nucleotide exchange factor 3 (Homo sapiens) (UniProt O95398)", "experiment": "Confirmatory qHTS for agonist of cAMP-regulated guanine nucleotide exchange factor 3 (EPAC1) (AID 1645881);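 further: EPAC1 catalysed release of BODIPY-GDP from Rap1B seen as fluorescence loss; nearly all actives have a fitted effect of over 75% in size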", "conditions": "EPAC1 Rap1B BODIPY-GDP exchange fluorescence, 100% = cAMP control response; series mostly up to 154 µM; activation: at the top concentration"}
{"smiles": "CC(=O)S[C@@H]1CC2=CC(=O)CC[C@]2(C)[C@H]2CC[C@@]3(C)[C@@H](CC[C@@]34CCC(=O)O4)[C@H]12", "activation": "-2.96% (inactive)"}
{"smiles": "O=C(O)c1cc2ccccc2c(Cc2c(O)c(C(=O)O)cc3ccccc23)c1O", "activation": "1.26% (inactive)"}
{"smiles": "C[C@]12CC[C@@H]3c4ccc(OS(=O)(=O)O)cc4CC[C@H]3[C@@H]1CCC2=O", "outcome": "inactive"}
{"target": "Rap guanine nucleotide exchange factor 4 (Homo sapiens) (UniProt Q8WZA2)", "sequence (Q8WZA2 whole entry, looked up)": "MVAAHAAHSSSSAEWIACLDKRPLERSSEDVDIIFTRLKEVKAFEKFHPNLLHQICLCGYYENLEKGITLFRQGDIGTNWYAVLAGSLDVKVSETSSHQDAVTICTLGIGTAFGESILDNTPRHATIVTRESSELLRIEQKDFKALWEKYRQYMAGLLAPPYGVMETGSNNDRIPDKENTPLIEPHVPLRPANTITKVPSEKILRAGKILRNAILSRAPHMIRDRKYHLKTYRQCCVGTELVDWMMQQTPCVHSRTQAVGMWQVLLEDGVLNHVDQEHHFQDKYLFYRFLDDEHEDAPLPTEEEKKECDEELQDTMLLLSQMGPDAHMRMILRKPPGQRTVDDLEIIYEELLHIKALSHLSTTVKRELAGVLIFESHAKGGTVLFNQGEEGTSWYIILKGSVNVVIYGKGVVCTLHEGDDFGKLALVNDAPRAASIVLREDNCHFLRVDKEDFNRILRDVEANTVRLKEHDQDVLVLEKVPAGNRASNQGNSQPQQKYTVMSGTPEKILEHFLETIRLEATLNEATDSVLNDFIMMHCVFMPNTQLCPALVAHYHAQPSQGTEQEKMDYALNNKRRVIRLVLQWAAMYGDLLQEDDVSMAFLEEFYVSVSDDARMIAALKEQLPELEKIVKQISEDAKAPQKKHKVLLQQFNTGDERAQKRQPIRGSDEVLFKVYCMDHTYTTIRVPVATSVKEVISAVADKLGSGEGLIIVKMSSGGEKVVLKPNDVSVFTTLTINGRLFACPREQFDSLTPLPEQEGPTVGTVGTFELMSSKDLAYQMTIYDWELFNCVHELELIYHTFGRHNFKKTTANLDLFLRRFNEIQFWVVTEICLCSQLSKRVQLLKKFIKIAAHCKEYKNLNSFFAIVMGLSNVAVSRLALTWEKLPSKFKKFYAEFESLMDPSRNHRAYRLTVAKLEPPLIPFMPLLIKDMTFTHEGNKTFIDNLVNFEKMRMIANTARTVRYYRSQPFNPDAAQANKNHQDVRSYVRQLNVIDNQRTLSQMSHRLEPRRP", "experiment": "Confirmatory qHTS for agonist of cAMP-regulated guanine nucleotide exchange factor 4 (EPAC2) (AID 1645884);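 further: nucleotide exchange releases bodipy-GDP from Rap1 and this lowers its fluorescence; on the % scale 0 is the no-effect control and ±100 the full control effect; nearly all actives have a fitted effect of over 65% in size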", "conditions": "EPAC2 GEF activity, Rap1B-BODIPY-GDP fluorescence, percent relative to cAMP agonist control; series mostly up to 154 µM; activation: at the top concentration"}
{"smiles": "CC(=O)S[C@@H]1CC2=CC(=O)CC[C@]2(C)[C@H]2CC[C@@]3(C)[C@@H](CC[C@@]34CCC(=O)O4)[C@H]12", "activation": "4.18% (inactive)"}
{"smiles": "O=C(O)c1cc2ccccc2c(Cc2c(O)c(C(=O)O)cc3ccccc23)c1O", "activation": "4.51% (inactive)"}
{"smiles": "C[C@]12CC[C@@H]3c4ccc(OS(=O)(=O)O)cc4CC[C@H]3[C@@H]1CCC2=O", "outcome": "inactive"}
{"target": "Rap guanine nucleotide exchange factor 4 (Homo sapiens) (UniProt Q8WZA2)", "experiment": "Confirmatory qHTS for antagonist of cAMP-regulated guanine nucleotide exchange factor 4 (EPAC2) (AID 1645885); further: on the % scale 0 is the no-effect control and ±100 the full control effect; nearly all actives have a fitted effect of over 25% in size", "conditions": "EPAC2 Rap1B-BODIPY-GDP exchange fluorescence, biochemical; series mostly up to 114 µM; activity change, negative = inhibition: at the top concentration"}
{"smiles": "CC(=O)S[C@@H]1CC2=CC(=O)CC[C@]2(C)[C@H]2CC[C@@]3(C)[C@@H](CC[C@@]34CCC(=O)O4)[C@H]12", "activity change, negative = inhibition": "-19.3% (inactive)"}
{"smiles": "O=C(O)c1cc2ccccc2c(Cc2c(O)c(C(=O)O)cc3ccccc23)c1O", "activity change, negative = inhibition": "13.3% (inactive)"}
{"smiles": "C[C@]12CC[C@@H]3c4ccc(OS(=O)(=O)O)cc4CC[C@H]3[C@@H]1CCC2=O", "Potency": "inactive"}
{"target": "Catechol O-methyltransferase (Homo sapiens) (UniProt P21964)", "sequence (P21964 whole entry, looked up)": "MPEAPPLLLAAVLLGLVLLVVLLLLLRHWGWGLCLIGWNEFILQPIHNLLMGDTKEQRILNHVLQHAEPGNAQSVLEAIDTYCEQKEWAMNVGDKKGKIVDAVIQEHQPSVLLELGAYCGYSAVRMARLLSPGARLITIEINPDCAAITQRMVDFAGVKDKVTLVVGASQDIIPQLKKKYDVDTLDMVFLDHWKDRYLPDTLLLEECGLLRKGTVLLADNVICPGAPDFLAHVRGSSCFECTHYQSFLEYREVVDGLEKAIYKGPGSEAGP", "experiment": "Confirmatory Screen for Target Class Profiling of Small Molecule Inhibitors of Methyltransferases (AID 1745852)", "conditions": "MTase-Glo luminescence, SAH detection, recombinant enzyme; measured here: COMT max response; stronger effect = lower value", "units": {"activity": "%"}}
{"smiles": "C=C1C(=O)OC[C@@H]1C/C=C(\\C)CC1CC(C)C(=O)O1", "note": "(stereo partly specified)", "activity": -80}
{"smiles": "CNCCC(c1cccs1)c1ccc(O)c2ccccc12", "note": "(stereo unspecified)", "activity": -4.76}
{"smiles": "CCN(CC)CCCCCCNc1cc(OC)cc2c(C)ccnc12", "activity": -3.27}
{"smiles": "CC12CCC3C1C(c1c(cc(O)c(C(=O)c4ccccc4)c1O)O2)C3(C)C", "note": "(stereo unspecified)", "activity": -35.5}
{"smiles": "C=C1C(=O)OC2CC(C)C(CCC(C)O)=CCC12", "note": "(stereo unspecified)", "activity": -95.7}
{"smiles": "CN(C)c1ccc(NC(=O)NS(=O)(=O)c2ccc(Cl)cc2)cc1", "activity": -53.7}
{"smiles": "CC#C[C@@H](CC(=O)O)c1ccc(OCc2cccc(-c3ccc(C(F)(F)F)cc3)c2)cc1", "activity": -11.2}
{"smiles": "COc1ccc2nc3n[nH]c(C)c3c(NCCOCCO)c2c1", "activity": -59.3}
{"smiles": "CC(=O)OC/C(=C/C(=O)O)CC[C@@H]1C(C=O)=CC[C@@H]2C(C)(C)CCC[C@@]12C", "activity": -75.1}
{"smiles": "N#CSc1cc(SC#N)c(N)nc1N", "activity": -83.2}
{"smiles": "CCc1c(Cl)c(O)c(Cl)c(O)c1C(=O)O[C@H]1[C@H](O)[C@H](OC)[C@H](OC/C2=C\\C=C\\C[C@H](O)/C(C)=C\\[C@H](CC)[C@@H](O[C@@H]3OC(C)(C)[C@@H](OC(=O)C(C)C)[C@H](O)[C@@H]3O)/C(C)=C/C(C)=C/C[C@@H]([C@@H](C)O)OC2=O)O[C@@H]1C", "activity": -16.7}
{"smiles": "COc1ccc(CCN(C)CCCOc2nsc(-c3ccccc3)n2)cc1OC", "activity": -5.88}
{"smiles": "CC1(C)CCC(C)(C)c2cc(C#Cc3ccc(C(=O)O)cc3)ccc21", "activity": -0.825}
{"smiles": "COc1c2c(c(C)c3c1C(=O)OC3)O[C@@]1(C)C[C@@H](OC(C)=O)[C@]34O[C@](OC)(CC[C@]3(C)[C@H]1C2)OC4(C)C", "activity": -8.48}
{"smiles": "CCCCCCCOc1cc2c(cc1/C(C)=C/c1ccc(C(=O)O)cc1)C(C)(C)CCS2(=O)=O", "activity": -11.5}
{"smiles": "CC1(CO)CC(O)[C@]2(C(=O)O)CCC34CC3(C=CC3[C@]5(C)C(CC[C@]34C)C(C)(CO)[C@@H](O)[C@H](O)[C@@H]5O)C2C1", "note": "(stereo partly specified)", "activity": -56.5}
{"smiles": "C=C1C(=O)O[C@@H]2C=C(COC(C)=O)CC/C=C(\\CO)CC[C@@H]12", "activity": -83.7}
{"smiles": "C=C1C(OC2OC(CO)C(O)C(O)C2O)CC2C(C)(C)C(O)CCC2(C)C1CC/C(C)=C\\COC(=O)CC(=O)O", "note": "(stereo unspecified)", "activity": -58.5}
{"smiles": "N#Cc1ccc(N2N=C3c4ccc(C(=O)O)cc4CC[C@@H]3[C@@H]2C2CCCC2)cc1Cl", "activity": 7.42}
